# Measurements from PubChem BioAssay.
# A number with no mark means an inactive call. How the calls were made is not given here.
# Tested on: Botulinum neurotoxin type F light chain protease (Clostridium botulinum)
# Assay: Botulinum neurotoxin type F light chain protease inhibition, multiplex microsphere flow cytometry, validation set (AID 588459)
# Settings: multiplex microsphere protease substrate cleavage assay, at 10 µM, hits give high values
row,Compound,inhibition
1,CCn1c(=N)c(C(=O)NC)cc2c(=O)n3cccc(C)c3nc21,3.8%
2,CCOC(=O)c1oc2cc(OCC(N)=O)ccc2c(=O)c1-c1ccc(OC)c(OC)c1,-3.1%
3,CC1=CC2(O)OCCN(CCO)C2=CC1=O (stereo not drawn),-1.5%
4,COc1ccc2[nH]cc(C3N4CC5(C)CN3CC(C)(C4)C5=O)c2c1 (stereo not drawn),3%
5,CC(=O)N1CC23C=CC(CC2CC12CCCCCC2)O3 (stereo not drawn),1.3%
6,Cc1ccc(OCCCCn2ccnc2C)c(C)c1,-5.4%
7,CC1(C)CC(=O)C(C2=NC(C)(C)Cc3ccccc32)=C(O)C1,0%
8,COC(=O)c1[nH]c2ccc(C)cc2c1NC(=O)CN1CCc2cc(OC)c(OC)cc2C1,-1.9%
9,O=C(O)C1CSC(c2ccco2)N1 (stereo not drawn),-2.3%
10,COc1cc(C=NCC2OCCc3ccccc32)cc(OC)c1 (stereo not drawn),5.8%
11,COc1ccc(-c2cc(=Nc3ccc(C)cc3)c3ccccc3o2)cc1,-2.2%
12,NC(N)=N/N=C/c1cccc(Cl)c1Cl,0.9%
13,Cc1oc2c(O)c(O)ccc2c(=O)c1-c1ccccc1,1.6%
14,O=c1[nH]c(Cc2ccccc2)nc2c1oc1ccccc12,4.2%
15,COc1ccc2c(c1O)Cc1ccccc1C2=O,0%
16,Cc1oncc1C(=O)Nc1ccc(C(F)(F)F)cc1,0.9%
17,CC(=O)OCC(=O)[C@@]1(O)[C@H](C)C[C@H]2[C@@H]3CCC4=CC(=O)C=C[C@]4(C)[C@@]3(F)[C@@H](O)C[C@@]21C,3%
18,COC(=O)c1cc(OC)c(OC)cc1NC(=O)CN1C(=O)c2ccccc2C1=O,-3.5%
19,CC(=O)OC[C@H]1O[C@@H](n2ncc(=O)[nH]c2=O)[C@H](OC(C)=O)[C@@H]1OC(C)=O,-0.5%
20,COC(=O)c1ccc(NC(=O)C23CCC(C)(C(=O)O2)C3(C)C)cc1 (stereo not drawn),0.4%

row,Compound,inhibition
1,CC(=O)c1cn(C)c(=O)[nH]c1=O,2.9%
2,CCN(CC)CCN1C(=O)C(=O)/C(=C(/O)c2c(C)[nH]c(C(=O)OC)c2C)C1c1cccnc1 (stereo not drawn),-1.7%
3,COc1ccccc1C(O)c1nccn1C (stereo not drawn),1.9%
4,CC12CCC(C(=O)NCc3ccccn3)(OC1=O)C2(C)C (stereo not drawn),-1.4%
5,COc1cc(OC)c2c(C)c(Cl)c(=O)oc2c1,1.9%
6,O=C(Nc1cccc(Cl)c1)N1CCN2C(=O)c3ccccc3C12c1ccccc1 (stereo not drawn),-3.9%
7,CC(C)OC(=O)CC12CN3CN(C1)CC(CC(=O)OC(C)C)(C3)C2=O,1.8%
8,Cn1c(SCC(=O)c2ccccc2)nnc1-c1ccncc1,1.7%
9,Cc1cc(=O)c2c(O)c(O)ccc2o1,1.8%
10,Cc1ccsc1/C=C/C1=NCCCN1C,-0.9%
11,O=C(N/C(=C/C=C\c1ccccc1)C(=O)N1CCOCC1)c1ccc(Br)cc1,3.8%
12,CC1=CC(=O)c2ccccc2C1=O,-2.1%
13,CSCCC(NC(C)=O)C(=O)Oc1ccc2c3c(c(=O)oc2c1)CCCC3 (stereo not drawn),-3.3%
14,CNc1nc(N(C)C)nc(N(C)C)n1,1.3%
15,COc1ccc(/C=C\C(=O)c2c(O)ccc3c(C)cc(=O)oc23)cc1OC,1.5%
16,O=C1c2ccccc2C2(c3ccccc3)NCCN12 (stereo not drawn),-1.6%
17,O=c1cc(-c2ccccc2)oc2cc(OCc3ccccc3)cc(O)c12,-0.8%
18,COC1(C)CC2C(CC1OC(=O)c1cc([N+](=O)[O-])cc([N+](=O)[O-])c1)C2(C)C (stereo not drawn),-3.2%
19,O=C1[C@@H]2[C@H](Cc3ccc(O)cc3)N[C@]3(C(=O)Nc4ccccc43)[C@@H]2C(=O)N1c1ccc(F)cc1,1.3%

# Target: Botulinum neurotoxin type A (Clostridium botulinum) (UniProt P0DPI0)
# Assay: BoNT/A light chain protease inhibitors, biochemical, multiplex microsphere flow cytometry, validation set (AID 588460)
# Settings: at 10 µM, hits give high values
# Chain of Botulinum neurotoxin type A (Clostridium botulinum) (P0DPI0 whole entry, looked up): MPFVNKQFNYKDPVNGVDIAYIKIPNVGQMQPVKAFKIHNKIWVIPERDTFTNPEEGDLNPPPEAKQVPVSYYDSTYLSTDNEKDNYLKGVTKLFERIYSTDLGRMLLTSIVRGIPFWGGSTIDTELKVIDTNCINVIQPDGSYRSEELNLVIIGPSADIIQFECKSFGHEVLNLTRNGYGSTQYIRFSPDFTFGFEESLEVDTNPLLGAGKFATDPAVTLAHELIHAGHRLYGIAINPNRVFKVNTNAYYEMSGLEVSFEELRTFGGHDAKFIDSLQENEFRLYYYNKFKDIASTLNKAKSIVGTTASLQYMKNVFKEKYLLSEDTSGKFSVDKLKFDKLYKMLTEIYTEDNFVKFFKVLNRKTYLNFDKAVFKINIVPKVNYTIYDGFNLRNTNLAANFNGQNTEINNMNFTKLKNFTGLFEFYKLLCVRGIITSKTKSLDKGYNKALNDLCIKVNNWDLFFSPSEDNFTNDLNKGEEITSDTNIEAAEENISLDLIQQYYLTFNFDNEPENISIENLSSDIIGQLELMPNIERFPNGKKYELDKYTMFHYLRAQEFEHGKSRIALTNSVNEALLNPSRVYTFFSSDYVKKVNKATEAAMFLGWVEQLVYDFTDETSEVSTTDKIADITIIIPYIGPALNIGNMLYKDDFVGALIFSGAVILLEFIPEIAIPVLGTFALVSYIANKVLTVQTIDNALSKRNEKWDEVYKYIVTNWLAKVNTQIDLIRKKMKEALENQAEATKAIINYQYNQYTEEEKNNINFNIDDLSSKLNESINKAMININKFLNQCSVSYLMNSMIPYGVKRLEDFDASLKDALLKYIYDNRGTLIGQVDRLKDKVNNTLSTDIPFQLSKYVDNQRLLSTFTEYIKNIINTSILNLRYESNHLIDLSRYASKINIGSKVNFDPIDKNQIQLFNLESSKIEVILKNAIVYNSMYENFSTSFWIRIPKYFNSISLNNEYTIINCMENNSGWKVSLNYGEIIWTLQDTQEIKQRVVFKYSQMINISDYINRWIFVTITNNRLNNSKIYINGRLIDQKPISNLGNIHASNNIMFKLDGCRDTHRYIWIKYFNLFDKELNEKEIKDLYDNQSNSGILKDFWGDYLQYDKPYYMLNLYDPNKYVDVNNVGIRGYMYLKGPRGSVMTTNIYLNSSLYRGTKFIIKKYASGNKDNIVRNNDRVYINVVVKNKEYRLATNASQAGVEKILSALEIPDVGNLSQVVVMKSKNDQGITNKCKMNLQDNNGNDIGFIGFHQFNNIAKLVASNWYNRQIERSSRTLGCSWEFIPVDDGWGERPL
row,Compound,inhibition
1,CCn1c(=N)c(C(=O)NC)cc2c(=O)n3cccc(C)c3nc21,3.8%
2,CCOC(=O)c1oc2cc(OCC(N)=O)ccc2c(=O)c1-c1ccc(OC)c(OC)c1,1.1%
3,CC1=CC2(O)OCCN(CCO)C2=CC1=O (stereo not drawn),-1%
4,COc1ccc2[nH]cc(C3N4CC5(C)CN3CC(C)(C4)C5=O)c2c1 (stereo not drawn),-0.2%
5,CC(=O)N1CC23C=CC(CC2CC12CCCCCC2)O3 (stereo not drawn),-1.4%
6,Cc1ccc(OCCCCn2ccnc2C)c(C)c1,-1.6%
7,CC1(C)CC(=O)C(C2=NC(C)(C)Cc3ccccc32)=C(O)C1,0.9%
8,COC(=O)c1[nH]c2ccc(C)cc2c1NC(=O)CN1CCc2cc(OC)c(OC)cc2C1,-1.7%
9,O=C(O)C1CSC(c2ccco2)N1 (stereo not drawn),-2.5%
10,COc1cc(C=NCC2OCCc3ccccc32)cc(OC)c1 (stereo not drawn),0.3%
11,COc1ccc(-c2cc(=Nc3ccc(C)cc3)c3ccccc3o2)cc1,-0.6%
12,NC(N)=N/N=C/c1cccc(Cl)c1Cl,1.3%
13,Cc1oc2c(O)c(O)ccc2c(=O)c1-c1ccccc1,0.4%
14,O=c1[nH]c(Cc2ccccc2)nc2c1oc1ccccc12,0.2%
15,COc1ccc2c(c1O)Cc1ccccc1C2=O,-0.7%
16,Cc1oncc1C(=O)Nc1ccc(C(F)(F)F)cc1,0.7%
17,CC(=O)OCC(=O)[C@@]1(O)[C@H](C)C[C@H]2[C@@H]3CCC4=CC(=O)C=C[C@]4(C)[C@@]3(F)[C@@H](O)C[C@@]21C,0.4%
18,COC(=O)c1cc(OC)c(OC)cc1NC(=O)CN1C(=O)c2ccccc2C1=O,-1%
19,CC(=O)OC[C@H]1O[C@@H](n2ncc(=O)[nH]c2=O)[C@H](OC(C)=O)[C@@H]1OC(C)=O,-0.3%
20,COC(=O)c1ccc(NC(=O)C23CCC(C)(C(=O)O2)C3(C)C)cc1 (stereo not drawn),-1.5%

row,Compound,inhibition
1,CC(=O)c1cn(C)c(=O)[nH]c1=O,1.3%
2,CCN(CC)CCN1C(=O)C(=O)/C(=C(/O)c2c(C)[nH]c(C(=O)OC)c2C)C1c1cccnc1 (stereo not drawn),-0.9%
3,COc1ccccc1C(O)c1nccn1C (stereo not drawn),-0.7%
4,CC12CCC(C(=O)NCc3ccccn3)(OC1=O)C2(C)C (stereo not drawn),-1.3%
5,COc1cc(OC)c2c(C)c(Cl)c(=O)oc2c1,-0.8%
6,O=C(Nc1cccc(Cl)c1)N1CCN2C(=O)c3ccccc3C12c1ccccc1 (stereo not drawn),-0.1%
7,CC(C)OC(=O)CC12CN3CN(C1)CC(CC(=O)OC(C)C)(C3)C2=O,-0.4%
8,Cn1c(SCC(=O)c2ccccc2)nnc1-c1ccncc1,0.4%
9,Cc1cc(=O)c2c(O)c(O)ccc2o1,2.5%
10,Cc1ccsc1/C=C/C1=NCCCN1C,1.6%
11,O=C(N/C(=C/C=C\c1ccccc1)C(=O)N1CCOCC1)c1ccc(Br)cc1,0.6%
12,CC1=CC(=O)c2ccccc2C1=O,-0.1%
13,CSCCC(NC(C)=O)C(=O)Oc1ccc2c3c(c(=O)oc2c1)CCCC3 (stereo not drawn),-1.8%
14,CNc1nc(N(C)C)nc(N(C)C)n1,0.7%
15,COc1ccc(/C=C\C(=O)c2c(O)ccc3c(C)cc(=O)oc23)cc1OC,0.2%
16,O=C1c2ccccc2C2(c3ccccc3)NCCN12 (stereo not drawn),-1.3%
17,O=c1cc(-c2ccccc2)oc2cc(OCc3ccccc3)cc(O)c12,-0.6%
18,COC1(C)CC2C(CC1OC(=O)c1cc([N+](=O)[O-])cc([N+](=O)[O-])c1)C2(C)C (stereo not drawn),-0.5%
19,O=C1[C@@H]2[C@H](Cc3ccc(O)cc3)N[C@]3(C(=O)Nc4ccccc43)[C@@H]2C(=O)N1c1ccc(F)cc1,1.7%
